The nature of assay [1]: Caspase-3/7 induction in CHO-K1 cells by small molecules, qHTS cell viability counter screen (AID 1346979). Further: nearly all actives have a fitted effect of over 35% in size. Further: potency means the concentration at half of the fitted maximal effect. The essentials:
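CellTiter-Fluor viability check, qHTS format: wild-type CHO-K1, 16hr compound treatment, 1hr reagent incubation, fluorescence read.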

The nature of assay [2]: Caspase-3/7 induction in CHO-K1 cells by small molecules, qHTS assay (AID 1346980). Further: nearly all actives have a fitted effect of over 15% in size. Further: potency means the concentration at half of the fitted maximal effect. The essentials: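 Wild-type cells were seeded at 1,500 per well and settled 5 hr at 37 C, 5% CO2, then exposed to DMSO-dissolved compounds for 17 hr. Caspase-Glo 3/7 reagent was added, and luminescence was read after 30min at room temperature.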
On the technique in general: Quantitative high-throughput screening tests each substance at several concentrations.

A short description of assay [3]: Caspase-3/7 induction in HepG2 cells by small molecules, qHTS cell viability counter screen (AID 1346981). Further: nearly all actives have a fitted effect of over 30% in size. Further: potency means the concentration at half of the fitted maximal effect. The essentials: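 HepG2, WT, 2,000 cells/well; 5 hr pre-incubation 37 C/5% CO2; compound pin-transferred from DMSO; 16 hr exposure; CellTiter-Fluor, 1 hr; fluorescence read.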
Assay [4] concerns the target Nuclear receptor subfamily 1 group I member 2 (Homo sapiens) (UniProt O75469). As to the kind of experiment: Human pregnane X receptor (PXR) small molecule agonists, qHTS assay (AID 1346982). Further: nearly all actives have a fitted effect of over 35% in size. Further: potency means the concentration at half of the fitted maximal effect. The essentials:
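Luciferase signal from ONE-Glo (30 min, room temperature) measured activation of hPXR-driven CYP3A4 reporter expression in PXR-Luc HepG2 cells treated with compounds for 24 hr at 37 C.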

Assay [5] concerns the target Acetylcholinesterase (Homo sapiens) (UniProt P22303). As to the kind of experiment: Acetylcholinesterase (AChE) small molecule antagonists: colormetric cell-based qHTS assay (AID 1347395; calls by dose curve; further: nearly all actives have a fitted effect of over 30% in size; further: potency means the concentration at half of the fitted maximal effect). In short, it runs like this: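 AChE inhibition read colorimetrically via DTNB–thiocholine in SH-SY5Y cells. Compound 30 min, substrate 90 min, both 37 C.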
Assay [6] has the same target. Put plainly: Acetylcholinesterase (AChE) small molecule antagonists: enzyme-based qHTS assay (AID 1347397; calls by dose curve; further: nearly all actives have a fitted effect of over 55% in size; further: potency means the concentration at half of the fitted maximal effect). To be noted: Potency: AChE enzyme activity inhibition. In short, it runs like this: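 Human recombinant acetylcholinesterase; substrate acetylthiocholine; thiocholine quantified with DTNB (colorimetric). Compound preincubation 30 min RT; reaction 10 min RT.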

For assay [7], the target named is Cytochrome P450 2D6 (Homo sapiens) (UniProt P10635). Put plainly: Cytochrome P450 Family 2 Subfamily D Member 6 (CYP2D6) small molecule antagonists: luciferase reporter qHTS assay (AID 1671196). Further: nearly all actives have a fitted effect of over 50% in size. Further: potency means the concentration at half of the fitted maximal effect. In short, it runs like this: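 Read-out is luminescence from luciferin formed by CYP2D6 turnover of a proluciferin substrate, recorded as relative luminescence units. Reactions ran 1 h at room temperature after NADPH regeneration solution was added.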
A general note: A reporter such as luciferase makes a cellular process visible.

In assay [8] the target is Cytochrome P450 2C19 (Homo sapiens) (UniProt P33261). Put plainly: Cytochrome P450 Family 2 Subfamily C Member 19 (CYP2C19) small molecule antagonists: luciferase reporter qHTS assay (AID 1671197). Further: nearly all actives have a fitted effect of over 65% in size. Further: potency means the concentration at half of the fitted maximal effect. The essentials:
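Compounds were tested on CYP2C19 activity via proluciferin conversion to luciferin. The 37C, 1 h reaction followed NADPH addition; detection reagent stopped it.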

Assay [9] addresses Cytochrome P450 2C9 (Homo sapiens) (UniProt P11712). As to the kind of experiment: Cytochrome P450 Family 2 Subfamily C Member 9 (CYP2C9) small molecule antagonists: luciferase reporter qHTS assay (AID 1671198). Further: nearly all actives have a fitted effect of over 50% in size. Further: potency means the concentration at half of the fitted maximal effect. The essentials:
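CYP2C9 activity was measured with a P450-Glo proluciferin substrate. Enzyme–substrate mix was held with compound for 10 min at room temperature, then NADPH regeneration solution was added for 1 h at 37C. Luciferin product was read as luminescence.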

In assay [10] the target is Cytochrome P450 1A2 (Homo sapiens) (UniProt P05177). As to the kind of experiment: Cytochrome P450 Family 1 Subfamily A Member 2 (CYP1A2) small molecule antagonists: luciferase reporter qHTS assay (AID 1671199). Further: nearly all actives have a fitted effect of over 50% in size. Further: potency means the concentration at half of the fitted maximal effect. In short, it runs like this:
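P450-Glo CYP1A2, 1536-well qHTS: enzyme/proluciferin substrate + cpd (DMSO), 10 min RT; NADPH regen, 1 h RT; detection reagent, 20 min; luminescence, RLU.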

Assay [11] has as its target Cytochrome P450 3A4 (Homo sapiens) (UniProt P08684). Put plainly: Cytochrome P450 Family 3 Subfamily A Member 4 (CYP3A4) small molecule antagonists: luciferase reporter qHTS assay (AID 1671201). Further: nearly all actives have a fitted effect of over 50% in size. Further: potency means the concentration at half of the fitted maximal effect. In short, it runs like this: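 Proluciferin-to-luciferin conversion by CYP3A4, NADPH-regenerated, 1 h RT; luminescence read as RLU. Ketoconazole as control.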
The target in assay [12] is Voltage-gated inwardly rectifying potassium channel KCNH2 (Homo sapiens) (UniProt Q12809). As to the kind of experiment: Human Ether-a-go-go-Related Gene (hERG) channel small molecule antagonists: fluorescence cell-based qHTS assay (AID 1671200). Further: nearly all actives have a fitted effect of over 50% in size. Further: potency means the concentration at half of the fitted maximal effect. The essentials:
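Kinetic two-minute fluorescence traces, sampled at 1 s, were collected following thallium stimulus of U2OS cells (1000 per well) that had been cultured overnight at 37 C and loaded with FluxOR II.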

For assay [13], the target named is Acetylcholinesterase (Homo sapiens) (UniProt P22303). As to the kind of experiment: Acetylcholinesterase (AChE) small molecule antagonists: fluorescence cell-based qHTS assay (AID 1347398; calls by dose curve; further: nearly all actives have a fitted effect of over 50% in size). Conditions: Potency: AChE activity. In short, it runs like this: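 Thiocholine generated from acetylthiocholine by SH-SY5Y cell AChE is detected with Thiolite Green (Ex/Em 490/520 nm) after 40 min at room temperature, following 30 min compound pretreatment at 37 C.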

Assay [14] shares this target. As to the kind of experiment: Acetylcholinesterase (AChE) small molecule antagonists: enzyme-based qHTS assay with human liver microsomes (AID 1347399; calls by dose curve; further: nearly all actives have a fitted effect of over 60% in size). Conditions: Potency: qHTS inhibition. In short, it runs like this: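 Recombinant human AChE (50 mU/mL in the enzyme mix) and human liver microsomes (0.25 mg/mL final) were preincubated with compound and NADPH (0.25 mg/mL final) for 30 min at 37 C. Acetylthiocholine/DTNB was then added; thiocholine was read colorimetrically after 10 min at room temperature.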

The target of assay [15] is Nuclear receptor subfamily 1 group I member 2 (Rattus norvegicus) (UniProt Q9R1A7). Put plainly: Rat pregnane X receptor (rPXR) activation by small molecules, qHTS assay (AID 1346983). Further: nearly all actives have a fitted effect of over 20% in size. Conditions: rPXR luciferase reporter cells, One-Glo luminescence, 24 h; max activation: active compounds read high. In short, it runs like this: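 Cell-based rPXR luciferase reporter assay, 2,000 cells per well, rested 5hr at 37 C before compound addition in DMSO, then 24 hr at 37 C. One-Glo reagent was added and luminescence read after 30 min at room temperature.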

In assay [16] the target is Nuclear receptor subfamily 1 group I member 2 (Homo sapiens) (UniProt O75469). Put plainly: CYP3A4 induction through human pregnane X receptor (PXR) by small molecules, qHTS assay (AID 1346984). Further: nearly all actives have a fitted effect of over 40% in size. The essentials:
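Luminescence readout: luciferase signal after One-Glo (30 min, room temperature), following 3 h at 37C with 3uM final Luciferin-IPA P450 substrate. Cells were DPX-2 (HepG2, PXR/CYP3A4-luc co-transfected) dosed for 24 h.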

Assay [17] shares this target. As to the kind of experiment: Human pregnane X receptor (PXR) activation by small molecules, qHTS assay (AID 1346985). Further: nearly all actives have a fitted effect of over 40% in size. Further: potency means the concentration at half of the fitted maximal effect. In short, it runs like this:
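DPX-2 cells (HepG2 co-transfected with a PXR response element and a CYP3A4-promoter luciferase construct) were seeded at 2,000 per well, rested 5 hr at 37C, then exposed to DMSO-dissolved compounds for 24 hr. Activation was read as luciferase luminescence.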

“And” between values parts separate entries of the source, which are not always exact repeats. Equal values may be shown once. Unmarked numbers belong to inactive results. Records with an inconclusive call do not appear. The source made the active and inactive calls. Unless noted, the call rests on the fitted dose curve; in most records, active means well fitted curve in the direction sought with a large enough effect in the repeat runs; inconclusive means weak or mixed curves; inactive means no such curve, though single readings can be large; an effect the other way counts as inactive or inconclusive.
On the % scale 0 is the no-effect control and ±100 the full control effect.

Sequence of Cytochrome P450 1A2 (Homo sapiens) (P05177 whole entry, looked up): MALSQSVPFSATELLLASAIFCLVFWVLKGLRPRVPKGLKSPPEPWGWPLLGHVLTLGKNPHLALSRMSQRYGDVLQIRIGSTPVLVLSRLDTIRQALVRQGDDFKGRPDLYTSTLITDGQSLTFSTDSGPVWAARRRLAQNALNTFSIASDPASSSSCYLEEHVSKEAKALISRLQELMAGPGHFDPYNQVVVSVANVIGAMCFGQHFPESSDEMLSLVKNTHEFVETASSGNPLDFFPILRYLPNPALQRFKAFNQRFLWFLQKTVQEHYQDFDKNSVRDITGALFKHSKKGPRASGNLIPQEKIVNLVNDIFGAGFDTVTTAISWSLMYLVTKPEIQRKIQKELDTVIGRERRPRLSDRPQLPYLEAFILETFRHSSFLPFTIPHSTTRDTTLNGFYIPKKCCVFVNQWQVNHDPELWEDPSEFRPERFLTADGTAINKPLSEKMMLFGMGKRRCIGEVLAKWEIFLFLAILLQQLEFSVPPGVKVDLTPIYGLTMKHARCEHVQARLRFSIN
Sequence of Cytochrome P450 2C9 (Homo sapiens) (P11712 whole entry, looked up): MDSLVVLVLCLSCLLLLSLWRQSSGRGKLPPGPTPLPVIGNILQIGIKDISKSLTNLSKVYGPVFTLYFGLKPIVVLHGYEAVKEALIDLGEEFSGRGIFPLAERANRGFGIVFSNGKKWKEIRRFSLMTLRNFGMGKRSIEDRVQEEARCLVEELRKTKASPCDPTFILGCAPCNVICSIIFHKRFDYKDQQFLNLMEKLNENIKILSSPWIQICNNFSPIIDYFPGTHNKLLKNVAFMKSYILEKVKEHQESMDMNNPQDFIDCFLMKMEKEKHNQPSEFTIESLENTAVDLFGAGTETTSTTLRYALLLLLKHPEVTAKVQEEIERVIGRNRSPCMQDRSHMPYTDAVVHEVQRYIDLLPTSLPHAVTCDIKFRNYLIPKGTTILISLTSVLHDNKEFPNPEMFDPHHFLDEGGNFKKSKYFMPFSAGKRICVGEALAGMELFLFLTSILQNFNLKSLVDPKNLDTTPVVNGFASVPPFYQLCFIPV
Sequence of Nuclear receptor subfamily 1 group I member 2 (Homo sapiens) (O75469 whole entry, looked up): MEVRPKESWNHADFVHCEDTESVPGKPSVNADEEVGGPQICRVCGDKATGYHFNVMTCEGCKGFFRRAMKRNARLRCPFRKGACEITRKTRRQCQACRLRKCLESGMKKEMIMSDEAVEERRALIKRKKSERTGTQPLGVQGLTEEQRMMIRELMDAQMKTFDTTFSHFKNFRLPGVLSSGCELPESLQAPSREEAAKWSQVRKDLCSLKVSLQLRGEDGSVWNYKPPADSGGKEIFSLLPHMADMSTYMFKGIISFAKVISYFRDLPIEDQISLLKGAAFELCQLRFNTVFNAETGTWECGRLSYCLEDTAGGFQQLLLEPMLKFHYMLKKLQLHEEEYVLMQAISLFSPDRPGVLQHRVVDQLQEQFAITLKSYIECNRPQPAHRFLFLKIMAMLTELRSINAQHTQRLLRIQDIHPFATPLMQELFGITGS
Sequence of Cytochrome P450 2D6 (Homo sapiens) (P10635 whole entry, looked up): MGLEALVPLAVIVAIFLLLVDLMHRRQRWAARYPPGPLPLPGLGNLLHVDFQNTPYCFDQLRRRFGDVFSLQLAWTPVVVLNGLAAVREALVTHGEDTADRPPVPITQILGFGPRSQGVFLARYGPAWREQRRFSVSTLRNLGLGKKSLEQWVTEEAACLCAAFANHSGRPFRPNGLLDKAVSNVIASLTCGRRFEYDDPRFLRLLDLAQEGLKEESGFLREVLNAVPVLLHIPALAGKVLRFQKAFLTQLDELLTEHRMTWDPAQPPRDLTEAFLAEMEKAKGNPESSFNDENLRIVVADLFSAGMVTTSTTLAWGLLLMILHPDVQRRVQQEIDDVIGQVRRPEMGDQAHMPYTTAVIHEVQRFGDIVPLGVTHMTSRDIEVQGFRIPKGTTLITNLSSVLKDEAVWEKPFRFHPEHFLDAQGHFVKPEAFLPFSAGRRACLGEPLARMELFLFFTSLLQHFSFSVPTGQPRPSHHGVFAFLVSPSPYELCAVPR
Sequence of Voltage-gated inwardly rectifying potassium channel KCNH2 (Homo sapiens) (Q12809 whole entry, looked up): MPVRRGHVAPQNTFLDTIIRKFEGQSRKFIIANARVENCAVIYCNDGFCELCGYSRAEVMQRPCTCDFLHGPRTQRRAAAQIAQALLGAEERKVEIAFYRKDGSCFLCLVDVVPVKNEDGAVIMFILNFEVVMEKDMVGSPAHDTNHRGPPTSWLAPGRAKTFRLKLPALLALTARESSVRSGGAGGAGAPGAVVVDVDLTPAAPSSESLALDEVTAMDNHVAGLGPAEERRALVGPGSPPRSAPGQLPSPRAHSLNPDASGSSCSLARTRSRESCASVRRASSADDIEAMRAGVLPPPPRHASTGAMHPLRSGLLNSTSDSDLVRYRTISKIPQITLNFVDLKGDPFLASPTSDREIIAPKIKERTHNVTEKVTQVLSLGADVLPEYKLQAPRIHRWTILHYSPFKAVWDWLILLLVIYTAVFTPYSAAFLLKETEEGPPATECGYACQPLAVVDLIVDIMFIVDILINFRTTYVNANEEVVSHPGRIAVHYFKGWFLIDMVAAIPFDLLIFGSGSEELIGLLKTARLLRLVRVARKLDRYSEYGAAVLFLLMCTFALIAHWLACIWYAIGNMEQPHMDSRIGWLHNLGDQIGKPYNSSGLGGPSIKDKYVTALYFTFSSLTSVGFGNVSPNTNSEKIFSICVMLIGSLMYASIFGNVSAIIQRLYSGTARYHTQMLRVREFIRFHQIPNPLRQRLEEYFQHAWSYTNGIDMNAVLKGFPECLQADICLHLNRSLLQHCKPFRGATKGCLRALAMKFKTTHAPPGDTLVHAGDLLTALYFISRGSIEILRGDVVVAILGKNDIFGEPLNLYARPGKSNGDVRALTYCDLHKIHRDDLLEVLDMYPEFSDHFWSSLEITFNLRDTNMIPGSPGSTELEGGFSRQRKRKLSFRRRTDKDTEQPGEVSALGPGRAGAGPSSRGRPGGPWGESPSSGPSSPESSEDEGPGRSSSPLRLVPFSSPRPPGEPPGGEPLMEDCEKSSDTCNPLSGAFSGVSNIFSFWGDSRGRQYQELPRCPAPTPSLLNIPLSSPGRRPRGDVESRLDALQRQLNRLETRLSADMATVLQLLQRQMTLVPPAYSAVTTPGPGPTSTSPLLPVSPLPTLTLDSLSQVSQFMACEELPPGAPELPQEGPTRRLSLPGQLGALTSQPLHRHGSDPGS
Sequence of Acetylcholinesterase (Homo sapiens) (P22303 whole entry, looked up): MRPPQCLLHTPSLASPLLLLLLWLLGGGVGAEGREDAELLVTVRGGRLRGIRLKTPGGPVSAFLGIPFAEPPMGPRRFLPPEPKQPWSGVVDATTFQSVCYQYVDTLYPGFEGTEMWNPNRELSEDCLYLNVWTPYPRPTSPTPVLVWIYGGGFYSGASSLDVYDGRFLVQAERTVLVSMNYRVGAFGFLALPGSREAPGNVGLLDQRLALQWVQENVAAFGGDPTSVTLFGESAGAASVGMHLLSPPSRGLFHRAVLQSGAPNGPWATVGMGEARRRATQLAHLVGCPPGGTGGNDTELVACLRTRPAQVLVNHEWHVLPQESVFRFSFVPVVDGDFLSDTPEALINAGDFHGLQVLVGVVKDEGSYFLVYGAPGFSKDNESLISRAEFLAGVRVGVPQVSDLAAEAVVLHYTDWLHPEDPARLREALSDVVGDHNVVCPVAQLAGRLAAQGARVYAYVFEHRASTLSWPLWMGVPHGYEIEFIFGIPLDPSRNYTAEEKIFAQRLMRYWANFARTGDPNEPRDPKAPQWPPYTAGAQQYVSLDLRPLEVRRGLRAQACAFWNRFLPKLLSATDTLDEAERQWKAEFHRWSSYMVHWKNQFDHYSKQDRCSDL
Sequence of Cytochrome P450 3A4 (Homo sapiens) (P08684 whole entry, looked up): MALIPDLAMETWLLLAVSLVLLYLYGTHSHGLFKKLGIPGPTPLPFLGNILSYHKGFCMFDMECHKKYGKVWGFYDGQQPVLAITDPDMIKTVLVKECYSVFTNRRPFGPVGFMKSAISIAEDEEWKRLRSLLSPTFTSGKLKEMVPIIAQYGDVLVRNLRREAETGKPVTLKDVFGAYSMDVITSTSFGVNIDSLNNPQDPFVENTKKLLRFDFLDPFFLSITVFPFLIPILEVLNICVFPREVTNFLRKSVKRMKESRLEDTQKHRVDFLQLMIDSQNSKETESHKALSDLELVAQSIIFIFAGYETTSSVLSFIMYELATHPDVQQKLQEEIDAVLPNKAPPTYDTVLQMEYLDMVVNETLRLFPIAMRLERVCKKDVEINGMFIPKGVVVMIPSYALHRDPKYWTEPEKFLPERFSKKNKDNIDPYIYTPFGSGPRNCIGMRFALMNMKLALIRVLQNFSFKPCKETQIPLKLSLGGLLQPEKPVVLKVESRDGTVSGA
Sequence of Cytochrome P450 2C19 (Homo sapiens) (P33261 whole entry, looked up): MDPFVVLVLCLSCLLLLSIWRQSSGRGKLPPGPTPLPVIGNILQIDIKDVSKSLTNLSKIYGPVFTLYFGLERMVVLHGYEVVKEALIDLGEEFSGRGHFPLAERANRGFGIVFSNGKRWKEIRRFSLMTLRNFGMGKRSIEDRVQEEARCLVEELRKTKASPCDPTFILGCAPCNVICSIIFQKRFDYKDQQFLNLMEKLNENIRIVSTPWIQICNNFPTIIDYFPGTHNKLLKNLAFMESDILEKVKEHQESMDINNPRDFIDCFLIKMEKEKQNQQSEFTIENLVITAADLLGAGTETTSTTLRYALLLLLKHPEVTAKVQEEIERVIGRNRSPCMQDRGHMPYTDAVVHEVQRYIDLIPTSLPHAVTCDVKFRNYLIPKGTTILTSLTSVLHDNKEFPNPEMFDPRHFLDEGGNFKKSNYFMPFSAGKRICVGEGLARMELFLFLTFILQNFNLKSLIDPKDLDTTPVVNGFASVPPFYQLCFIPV

In the case of `CCOP(=S)(OCC)OC(Cl)C(Cl)(Cl)Cl` (stereo not drawn), the Potency entry in [1], in [2], in assay [3], in [4] and in assay [7] was “inactive” throughout. Further, the Potency in [5] was 35.6 µM (active); in assay [6] it was 79.6 µM (active); in assay [8], 39.9 µM (active); in assay [9], 3.99 µM (active); in assay [10] it was 35.6 µM (active); in assay [11], 3.99 µM (active).
For the compound `O=C(CCl)C(Cl)Cl`, the Potency is 6.17 µM (active) in assay [1]; 21.9 µM (active) in assay [3]; 9.78 µM (active) in assay [4]; 40.3 µM (active) in assay [7]; 56.9 µM (active) in assay [8]; 40.3 µM (active) in assay [9]. In addition, the Potency entry in assay [2], in assay [6] and in assay [11] was “inactive” each time.
Consider `CN(C)C(=S)S`, for which the Potency in [1] was 8.81 µM (active) and 857 nM (active) and 12.2 µM (active). Besides, the Potency result in [2], in assay [3] and in [12] was “inactive” throughout.
As for `CCOC(=O)OC1=C(c2cc(C)ccc2C)C(=O)NC12CCC(OC)CC2` (stereo not drawn), the Potency result in [1], in assay [2], in assay [3], in assay [5], in assay [6] and in assay [13] was “inactive” throughout. Besides, the Potency entry in [14] and in assay [7] was “inactive” in each case. The Potency is 44.8 µM (active) in assay [10] and 1.12 µM (active) in assay [11].
On to `N#CSCSC#N`, for which the Potency in [1] was 9.91 µM (active) and 9.59 µM (active); in [3] it was 62.5 µM (active) and 67.9 µM (active); in assay [4] it was 22.2 µM (active) and 19.1 µM (active); in assay [8], 72.6 µM (active); in assay [9] it was 32.4 µM (active) and 35.2 µM (active); in assay [10], 23 µM (active) and 28 µM (active). Further, the Potency in assay [12] is 56.2 µM (active) and 43.2 µM (active). Besides, the Potency result in assay [2], in assay [6], in assay [13], in [14], in assay [7] and in [11] was “inactive” each time.
With `Clc1ccc(-c2ccccc2)cc1`, the Potency result in [1], in [2], in assay [3], in assay [4], in assay [5] and in assay [6] was “inactive” in each case. Moreover, the Potency entry in [14], in assay [7], in assay [9], in assay [12] and in assay [11] was “inactive” each time. In addition, in assay [10], the Potency was 39.9 µM (active).
As for `CC[C@H](C)[C@H]1O[C@]2(C=C[C@@H]1C)C[C@@H]1C[C@@H](C/C=C(\C)[C@@H](O[C@H]3C[C@H](OC)[C@@H](O[C@H]4C[C@H](OC)[C@@H](O)[C@H](C)O4)[C@H](C)O3)[C@@H](C)/C=C/C=C3\CO[C@@H]4[C@H](O)C(C)=C[C@@H](C(=O)O1)[C@]34O)O2`, the Potency was 14.4 µM (active) in assay [1]; 33.3 µM (active) in assay [7]; 21 µM (active) in assay [8]; 10.5 µM (active) in assay [9]; 33.3 µM (active) in assay [10]; 9.39 µM (active) in [11]. In addition, the Potency entry in assay [2], in [4], in assay [16], in assay [17], in [5] and in assay [6] was “inactive” each time. Moreover, the Potency result in assay [12] is “inactive”. Moreover, the max activation in assay [15] is -15.3%.
With `COc1cccc(C(=O)CCN[C@@H](C)[C@H](O)c2ccccc2)c1`, the Potency in assay [1] is 26.6 µM (active); in [7] it was 1.38 µM (active); in [8], 21.9 µM (active); in assay [9], 27.5 µM (active). Further, the Potency entry in [2], in [3], in [4] and in assay [12] was “inactive” in each case.
As to `O=[N+]([O-])c1cc(C(F)(F)F)c(Cl)c([N+](=O)[O-])c1Cl`, the Potency is 8.63 µM (active) in assay [1]; 1.93 µM (active) in assay [2]; 61.1 µM (active) in assay [3]; 12.6 µM (active) in assay [9]; 11.2 µM (active) in assay [10]; 27.5 µM (active) in assay [12]. Also, in assay [11], the Potency was 56.4 µM (active). Moreover, the Potency result in [5], in [6], in assay [13], in assay [14] and in assay [7] was “inactive” in each case.
As for `Clc1ccc(CCC(Cn2ccnc2)Sc2c(Cl)cccc2Cl)cc1` (stereo not drawn), the Potency in [1] was 11.9 µM (active); in assay [4], 4.22 µM (active); in assay [17], 4.47 µM (active); in assay [7], 2.19 µM (active); in [8], 0.0347 µM (active); in assay [9], 0.0871 µM (active). Further, the Potency in assay [10] was 15.5 µM (active); in [12] it was 7.56 µM (active). Moreover, the Potency result in [2], in [16], in [5], in assay [13] and in assay [14] was “inactive” throughout.
Consider `CC(C)CBr`, for which the Potency result in assay [1], in [2], in assay [3], in assay [4], in assay [5] and in [6] was “inactive” throughout. In addition, the Potency entry in assay [14], in assay [7], in assay [9], in assay [10], in assay [12] and in [11] was “inactive” in each case.
Take `CCS(=O)(=O)c1cccnc1S(=O)(=O)NC(=O)Nc1nc(OC)cc(OC)n1`: the Potency result in assay [1], in assay [2], in assay [3], in assay [5], in assay [6] and in assay [13] was “inactive” each time. Moreover, the Potency entry in assay [12] was “inactive”. Also, the Potency was 63.3 µM (active) in assay [8] and 71 µM (active) in assay [9].
For `Fc1cccc(Cl)c1CCl`, the Potency result in assay [1], in assay [2], in assay [3], in assay [4], in [5] and in assay [6] was “inactive” throughout. For the same compound, the Potency entry in assay [14], in assay [8], in assay [9] and in assay [11] was “inactive” throughout. Further, the Potency in assay [10] is 39.9 µM (active).

(Values after PubChem BioAssay (Tox21).)
